Hit rate of the full screen: of about 310,000 compounds, about 14,000 (4.5%) showed an effect of 50% or more. Effects have a minus sign here. The full list was thinned out, with strong results kept by preference.
biological target: human ether-à-go-go-related gene (hERG) potassium channel (human, UniProt Q12809); assay: primary screen, population patch clamp on CHO cells stably expressing hERG; higher = less effect of the substance
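Note: peak tail current of the secondary pulse compared with the same well before compound.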

Chain of human ether-à-go-go-related gene (hERG) potassium channel (Q12809 whole entry, looked up): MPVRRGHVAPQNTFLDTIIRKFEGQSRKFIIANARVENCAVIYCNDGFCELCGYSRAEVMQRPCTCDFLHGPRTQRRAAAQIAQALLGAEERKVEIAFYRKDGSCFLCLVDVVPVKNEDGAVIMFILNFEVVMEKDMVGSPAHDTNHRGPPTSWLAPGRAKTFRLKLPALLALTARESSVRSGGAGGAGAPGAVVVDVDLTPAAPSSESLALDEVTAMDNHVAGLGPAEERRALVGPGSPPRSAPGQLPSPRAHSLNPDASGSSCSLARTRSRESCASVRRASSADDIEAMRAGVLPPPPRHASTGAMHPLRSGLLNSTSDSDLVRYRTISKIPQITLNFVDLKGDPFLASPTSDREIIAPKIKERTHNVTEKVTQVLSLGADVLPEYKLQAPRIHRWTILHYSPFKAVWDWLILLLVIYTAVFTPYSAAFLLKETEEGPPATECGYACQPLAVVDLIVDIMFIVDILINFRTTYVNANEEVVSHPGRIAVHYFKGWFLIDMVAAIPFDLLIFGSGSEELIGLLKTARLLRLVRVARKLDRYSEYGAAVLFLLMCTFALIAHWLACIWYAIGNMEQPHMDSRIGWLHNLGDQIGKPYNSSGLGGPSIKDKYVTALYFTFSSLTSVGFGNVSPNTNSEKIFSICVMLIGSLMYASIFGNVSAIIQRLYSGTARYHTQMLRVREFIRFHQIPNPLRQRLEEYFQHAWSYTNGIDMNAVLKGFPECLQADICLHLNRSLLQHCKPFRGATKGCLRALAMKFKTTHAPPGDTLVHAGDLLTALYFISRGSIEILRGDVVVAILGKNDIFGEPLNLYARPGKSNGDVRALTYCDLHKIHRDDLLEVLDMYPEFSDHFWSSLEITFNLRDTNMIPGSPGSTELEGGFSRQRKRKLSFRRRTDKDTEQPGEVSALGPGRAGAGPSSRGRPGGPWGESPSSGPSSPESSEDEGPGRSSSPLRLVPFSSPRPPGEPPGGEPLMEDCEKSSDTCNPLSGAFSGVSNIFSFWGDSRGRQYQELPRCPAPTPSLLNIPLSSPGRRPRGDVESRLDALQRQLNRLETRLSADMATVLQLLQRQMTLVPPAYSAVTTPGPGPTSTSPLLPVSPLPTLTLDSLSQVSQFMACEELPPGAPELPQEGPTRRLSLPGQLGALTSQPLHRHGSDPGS

Point of comparison: `NC(=O)C1CCN(CC(O)CSc2ccccc2)CC1` (stereo not drawn), “hERG current change (%, negative = inhibition) at 10uM” value -0.00192%. Against it:
- Cc1nonc1CN(C)C(=O)c1cc(COc2ccc(F)cc2Cl)on1 — lower, -4.29%
- Cc1ccc(-n2c(CSc3nc(C)cc(C)n3)nnc2SCC(=O)N2CCCC2)cc1 — lower, -8.81%
- COc1cc(OC)c(C2Nc3cccc4cccc(c34)N2)c(OC)c1 — higher, 6.67%
- COc1ccc(Br)cc1C1Nc2cccc3cccc(c23)N1 — higher, 20.2%
- COc1ccccc1C1Nc2cccc3cccc(c23)N1 — lower, -50.7%
- Cn1ncc(Br)c1C(=O)N/N=C/c1cccc(OC2CSC2)c1 — lower, -8.23%
- O=C(CSc1nnc(Nc2ccccc2F)s1)Nc1cccc(S(=O)(=O)N2CCCCC2)c1 — lower, -6.58%
- CC1Cc2nc(SCC(=O)Nc3nc4ccccc4s3)n(C)c(=O)c2S1 (stereo not drawn) — lower, -20.1%
- CN1CCSc2ccc(C(=O)NCc3cccc(F)c3)cc21 — higher, 16.6%
- O=C(Nc1cnn(Cc2ccc(F)cc2)c1)c1cnccn1 — lower, -3.09%
- CCOc1ccccc1C(=O)Nc1cnn(Cc2ccc(F)cc2)c1 — lower, -58.8%
- O=C(Nc1cnn(Cc2ccc(F)cc2)c1)C(c1ccccc1)c1ccccc1 — lower, -30.1%
- O=C(CCSCCc1ccccn1)Nc1nccs1 — higher, 30.1%
- O=C(Cc1csc(NC(=O)c2ccc(F)cc2)n1)NO — lower, -3.56%
- COc1ccc(N(C(C)C(=O)N/N=C/c2cccnc2)S(C)(=O)=O)cc1 (stereo not drawn) — lower, -3.44%
- COc1ccc(N(C(C)C(=O)N/N=C/c2ccc(OCC(C)C)cc2)S(C)(=O)=O)cc1 (stereo not drawn) — lower, -9.12%
- COc1ccc(/C=N/NC(=O)C(C)N(c2ccc(OC)cc2)S(C)(=O)=O)cc1 (stereo not drawn) — lower, -8.54%
- COc1ccc(N(C(C)C(=O)N/N=C/c2ccc(OC(C)C)cc2)S(C)(=O)=O)cc1 (stereo not drawn) — lower, -52.4%
- COc1ccc(N(C(C)C(=O)N/N=C/c2cc(Br)c(C)o2)S(C)(=O)=O)cc1 (stereo not drawn) — lower, -54%
- COc1ccc(N(C(C)C(=O)N/N=C/c2ccc(OC)c(OC)c2)S(C)(=O)=O)cc1 (stereo not drawn) — higher, 5.24%
- COc1ccc(C(=O)/C=C/Nc2ccc(S(=O)(=O)Nc3cc(OC)nc(OC)n3)cc2)c(OC)c1 — higher, 19.4%
- O=Cc1cn(CCC(=O)O)nc1-c1cccc2ccccc12 — higher, 13.5%
- O=C(N/N=C\c1ccc(F)cc1)c1cc(OCC(F)(F)F)ccc1OCC(F)(F)F — lower, -21%
- COc1ccccc1C(=O)N/N=C(\C)c1ccc(NC(=O)C2CC2)cc1 — lower, -3.62%
- O=C(NCCSCc1ccc(Cl)cc1)c1cccs1 — lower, -63.7%
- O=C(Cc1ccccc1)NCCSCc1ccc(Cl)cc1 — lower, -9.5%
- O=C(NCCc1ccc(Cl)cc1)c1cccs1 — lower, -3.58%
- C=CCSc1nnc(-c2ccccc2N=Cc2c(C)[nH]n(-c3ccccc3)c2=O)c(=O)[nH]1 — lower, -26.5%
- O=C(c1cccc(S(=O)(=O)N2CCOCC2)c1)N1CCN(S(=O)(=O)c2cccs2)CC1 — higher, 5.04%
- O=C(Nc1ccc([N+](=O)[O-])cn1)c1cc(-c2cccc(Br)c2)nc2ccccc12 — higher, 17.6%
- O=C(CSc1nc2ncc(Br)cc2[nH]1)c1cccc([N+](=O)[O-])c1 — lower, -45.7%
- O=C(CSc1nc2ncc(Br)cc2[nH]1)c1ccc([N+](=O)[O-])cc1 — lower, -66.9%
- O=[N+]([O-])c1ccc(CSc2nc3ncc(Br)cc3[nH]2)cc1 — higher, 6.04%
- CCOC(=O)c1cc(C#N)c(N2CCCC2)nc1-c1ccccc1 — lower, -7.5%
- C/C(=C\c1ccc(C)o1)C(=O)c1c(C)cc(C)[nH]c1=O — higher, 11.5%
- Cc1ccccc1C(OCC(O)CN1CCC(C(N)=O)CC1)c1ccccc1 (stereo not drawn) — lower, -59.3%
- Cc1ccccc1C(OCC(O)CN1CCCCC1CCO)c1ccccc1 (stereo not drawn) — lower, -61.6%
- Cc1ccc(C(OCC(O)CN2CCCCC2CO)c2ccccc2)cc1 (stereo not drawn) — lower, -62.8%
- O=C(O)C(=O)O.OCC1CCCCN1CC(O)COC(c1ccc(F)cc1)c1ccc(F)cc1 (stereo not drawn) — lower, -71%
- CCC1CCCCN1CC(O)COCc1cccc(OC)c1 (stereo not drawn) — higher, 3.15%
- CC(OCC(O)CN1CCCCC1CCO)c1ccc(Cl)cc1 (stereo not drawn) — higher, 4.2%
